Assays:
[1] = test system: Human papillomavirus type 1a protein E7 (residues 44-93); assay: HPV1a E7 fragment binders on microarrays, primary screen, biochemical, small-molecule microarray, residues 44-93, 635 nm fluorescence (AID 1108); settings: small-molecule microarray binding, fluorescence 635 nm; higher = more signal;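 note: E7 fragment applied at 1 µg/mL in TBST for 1 h at 4 C; score combines spot fluorescence with its signal to noise ratio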
[2] = modulators of HCV replicon luciferase signal, primary screen, HCV replication inhibitor project, Huh7 cells, luciferase reporter (AID 1109); settings: 48 h, higher = more signal;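 note: huh7 hepatoma cells harbouring a luciferase neomycin HCV replicon reporter; luciferase luminescence as measure of HCV replicon replication; test concentration not given here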
[3] = biological target: Left-right determination factor 2 (Homo sapiens) (UniProt O00292); assay: LEFTY2 binders on small-molecule microarrays, primary screen, biochemical, small-molecule microarray, 635 nm fluorescence scan (AID 1110); settings: LEFTY2 binding, higher = more signal
[4] = biological target: Calmodulin-1 (Homo sapiens) (UniProt P0DP23); assay: CALM1 binders on microarrays, EGTA buffer, profiling panel, biochemical, small-molecule microarray, Cy5-labelled CALM1 (AID 1111); settings: Cy5-CALM1 binding fluorescence, higher = more signal;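 note: labelled calmodulin applied in Tris saline Tween buffer holding calcium plus EGTA and DTT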
[5] = biological target: Calmodulin-1 (Homo sapiens) (UniProt P0DP23); assay: calcium-bound CALM1 binders on microarrays, profiling panel, artefact control for SMM control-protein annotation, biochemical, small-molecule microarray, Cy5-labelled CALM1, plus calcium (AID 1112); settings: Cy5-CALM1 binding fluorescence, higher = more signal;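 note: score merges spot fluorescence with signal to noise from triplicate slides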
[6] = small-molecule microarray binders of probe aWnt5a, primary screen, biochemical, biotinylated probe, 635/667 nm fluorescence (AID 1113); settings: higher = more signal;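 note: score merges 667 nm fluorescence intensity with signal-to-noise per printed feature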
[7] = small-molecule microarray binders of probe aShh, primary screen, biochemical, biotinylated probe, 635/667 nm fluorescence (AID 1114); settings: higher = more signal;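 note: probe is biotin-labelled aShh protein from a stem cell growth factor screen; measures binding of labelled protein to compounds printed on the slide; score merges feature fluorescence at 667 nm with signal-to-noise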
[8] = small-molecule microarray binders of probe aNog, primary screen, biochemical, biotinylated probe, 635/667 nm fluorescence (AID 1115); settings: higher = more signal;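 note: probe is biotinylated aNog protein used at 0.15 µg/mL for 1 h at 4 C; z-score combines 667 nm fluorescence of each spot with its signal to noise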
[9] = biological target: Torsin-1A-interacting protein 1 (Homo sapiens) (UniProt Q5JTV8); assay: LAP1 binders from COS7 cell lysate, primary screen, small-molecule microarray, 635/667 nm fluorescence (AID 1116); settings: COS7-hLAP1 lysate binding, 635 nm fluorescence, higher = more signal
[10] = biological target: Alpha-bungarotoxin (Bungarus multicinctus) (UniProt P60615); assay: alpha-bungarotoxin binders on microarray, profiling panel, artefact control for SMM control protein annotation, biochemical, small-molecule microarray, Alexa647 label, 635/667 nm fluorescence (AID 1117); settings: alpha-BTX-A647 binding fluorescence, higher = more signal
Alpha-bungarotoxin (Bungarus multicinctus), sequence (P60615 whole entry, looked up): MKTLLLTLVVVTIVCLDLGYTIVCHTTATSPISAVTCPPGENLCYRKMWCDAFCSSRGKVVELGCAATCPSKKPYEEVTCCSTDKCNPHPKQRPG

Left-right determination factor 2 (Homo sapiens), sequence (O00292 whole entry, looked up): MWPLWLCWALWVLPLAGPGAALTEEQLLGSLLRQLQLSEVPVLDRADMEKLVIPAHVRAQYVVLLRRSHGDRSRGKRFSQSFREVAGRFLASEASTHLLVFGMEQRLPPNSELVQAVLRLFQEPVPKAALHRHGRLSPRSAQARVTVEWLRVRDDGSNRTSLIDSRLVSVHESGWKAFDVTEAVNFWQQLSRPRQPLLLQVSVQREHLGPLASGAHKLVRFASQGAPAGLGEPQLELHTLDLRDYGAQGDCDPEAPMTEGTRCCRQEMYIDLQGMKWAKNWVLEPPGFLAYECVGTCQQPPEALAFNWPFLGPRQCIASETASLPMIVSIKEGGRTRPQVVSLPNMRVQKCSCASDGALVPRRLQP
Torsin-1A-interacting protein 1 (Homo sapiens), sequence (Q5JTV8 whole entry, looked up): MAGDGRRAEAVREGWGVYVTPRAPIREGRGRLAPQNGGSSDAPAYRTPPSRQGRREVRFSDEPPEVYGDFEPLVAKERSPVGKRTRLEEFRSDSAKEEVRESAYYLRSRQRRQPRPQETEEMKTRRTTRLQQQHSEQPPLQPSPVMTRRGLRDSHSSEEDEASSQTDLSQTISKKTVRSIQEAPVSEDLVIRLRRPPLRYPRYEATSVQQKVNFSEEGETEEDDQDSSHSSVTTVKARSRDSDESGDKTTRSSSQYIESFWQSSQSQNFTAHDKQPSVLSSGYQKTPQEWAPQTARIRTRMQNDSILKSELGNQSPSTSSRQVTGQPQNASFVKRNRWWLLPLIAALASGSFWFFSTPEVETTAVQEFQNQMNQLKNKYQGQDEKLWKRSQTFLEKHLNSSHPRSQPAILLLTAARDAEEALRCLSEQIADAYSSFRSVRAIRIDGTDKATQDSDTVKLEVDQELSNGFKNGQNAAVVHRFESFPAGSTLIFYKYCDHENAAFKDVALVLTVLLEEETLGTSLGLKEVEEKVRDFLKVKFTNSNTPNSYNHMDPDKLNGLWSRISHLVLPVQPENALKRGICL

| Structure (SMILES) | composite z-score [1] | z-score [2] | composite z-score [3] | composite z-score [4] | composite z-score [5] | composite z-score [6] | composite z-score [7] | composite z-score [8] | composite z-score [9] | composite z-score [10] |
| --- | --- | --- | --- | --- | --- | --- | --- | --- | --- | --- |
| N#Cc1ccc(NN2C(C(O)C(c3ccccc3)c3ccccc3)C=CC3C(=O)N(c4ccccc4)C(=O)C32)cc1 (stereo not given) | 1.46 | -0.734 | 0.0908 | 1.87 | 0.609 | 0.0768 | 0.392 | 1.72 | 0.307 | 1.91 |
| [N-]=[N+]=NCc1ccccc1C[C@]1(C(=O)N2CCCCC2)N=C(c2ccc(OCCCO)cc2)O[C@H]1c1ccccc1N=[N+]=[N-] | 1.41 | -2.92 | 0.0928 | 1.43 | 0.587 | 0.171 | 0.417 | 1.03 | 1.85 | 1.45 |
| COC(=O)[C@@]1(Cc2ccc(F)cc2)[C@H]2c3cc(C(=O)N(C)C)n(Cc4ccc(Cl)c(C(F)(F)F)c4)c3C[C@H]2CN1C(=O)c1ccccc1 | 0.199 | -2.11 | -0.401 | 2.75 | 1.63 | -0.101 | -0.0578 | -0.222 | 2.41 | 2.36 |
| O=C1NC(=O)C2C1C=CC(C(O)c1cc(C(F)(F)F)cc(C(F)(F)F)c1)N2Nc1ccccn1 (stereo not given) | -0.2 | -0.345 | 0.274 | -0.0336 | -0.531 | -0.0165 | -0.214 | 0.566 | 1.88 | 0.143 |
| COC(=O)[C@@]1(Cc2ccccc2)[C@H]2c3cc(C(=O)N(C)C)n(Cc4ccsc4Br)c3C[C@H]2CN1C(=O)c1ccccc1 | 1.41 | -3.07 | -0.329 | 1.79 | 0.463 | 0.107 | 0.342 | 1.2 | 0.905 | 0.626 |
| CC(C)(C)OC(=O)CC[C@]1(C(=O)N2CCOCC2)N=C(c2ccc(OCCCO)cc2)O[C@H]1c1ccccc1N=[N+]=[N-] | 1.05 | 2.2 | 0.119 | 0.981 | 0.0644 | -0.0125 | 0.308 | 1.37 | 2.43 | 1.23 |
| O=C1C2C=CC(C(O)CCc3ccccc3)N(Nc3ccccc3F)C2C(=O)N1c1ccccc1 (stereo not given) | 1.29 | -0.83 | -0.208 | 0.611 | 0.11 | 0.229 | 0.13 | 1.03 | 1 | 0.324 |
| CC(C)N1C(=O)c2ccccc2[C@](C)(C(=O)NCCN2CCOCC2)[C@@H]1c1ccc(CO)cc1 | 0.416 | -0.366 | -1.03 | -0.454 | 0.23 | -0.139 | -0.206 | -0.213 | 0.143 | 0.0722 |
| CC(C)C(O)C1C=CC2C(=O)N(c3ccccc3)C(=O)C2N1Nc1ccc([N+](=O)[O-])cc1 (stereo not given) | 1.2 | 0.285 | -0.217 | 0.594 | 0.308 | 0.261 | 0.0358 | 0.202 | 1.34 | 0.801 |
| CCC(CC)C(O)C1C=CC2C(=O)NC(=O)C2N1Nc1ccccn1 (stereo not given) | 0.365 | -0.642 | 0.255 | 0.0646 | -0.161 | -0.0704 | -0.217 | 0.455 | 0.275 | 0.512 |
| CNS(=O)(=O)c1ccc(C)cc1 | 0.899 | -0.376 | 0.804 | -0.206 | -0.263 | -0.169 | -0.504 | -0.138 | -0.312 | 0.514 |
| COC(=O)C(CC#Cc1ccc2c(c1)[C@]1(C(=O)N2)[C@H](C(=O)Nc2nc3ccccc3s2)[C@H]2C(=O)O[C@H](c3ccccc3)[C@H](c3ccccc3)N2[C@@H]1c1ccccc1OCCO)C(=O)OC | 1.17 | -2.55 | 0.286 | 1.42 | 0.504 | -0.0346 | 0.257 | 0.733 | 1.01 | 2.31 |
| C[C@H]1NC(=O)[C@@]23C(=O)N[C@@H](Cc4ccccc4)C2[C@H](C)[C@@]2(C)O[C@H]2C3/C=C/C/C=C\CNC(=O)[C@@H]2CCCN2C1=O (stereo not given in full) | 0.209 | 0.534 | 0.297 | 0.339 | -0.52 | -0.0593 | -0.0035 | -0.0841 | 0.159 | 0.368 |
| CCCC[C@@H]1C[C@H]1[C@@H](NC(=O)c1ccco1)c1ccccc1C(F)(F)F | 0.209 | -1.42 | -0.23 | 1.75 | 1.2 | 0.948 | 2.6 | 2.94 | 0.58 | 1.84 |
| COC(=O)C[C@H]1O[C@]2(C(=O)N(C)c3ccccc32)[C@@H](C)[C@@H]1[Si](C)(C)F | 0.882 | 0.0456 | 0.392 | 0.0461 | -0.389 | -0.0472 | 0.23 | -0.357 | 0.239 | -0.0089 |
| CC1(C)[C@@H]2CC(C(O)C3C=CC4C(=O)N(c5ccccc5)C(=O)C4N3Nc3ccc([N+](=O)[O-])cc3)=C[C@H]1C2 (stereo not given in full) | 1.4 | -1.56 | 0.492 | 1.69 | 0.691 | 0.0718 | 0.0326 | 0.902 | 0.561 | 1.67 |
| CC(C)C[C@@H]1NC(=O)[C@@H]2C[C@H](C(=O)NCc3ccc(F)cc3)[C@H](c3cccc(OCCO)c3)N2C1=O | 0.0179 | -0.992 | 0.0533 | 0.217 | 0.0115 | -0.31 | 0.147 | -0.0315 | 0.172 | -0.41 |
| CCCCCN1CC=CC23O[C@@H]4/C=C\CCC(C)OC(=O)C4[C@H]2C(=O)N(C(C)CO)[C@@H]3C1=O (stereo not given in full) | 0.67 | -0.862 | -0.441 | -0.213 | -1.04 | -0.175 | -0.282 | -0.17 | -0.537 | -0.453 |
| COC(=O)[C@@]1(Cc2ccc(F)cc2)[C@H]2c3cc(C(=O)N4CCCC4)n(Cc4ccc(S(C)(=O)=O)cc4)c3C[C@H]2CN1C(=O)c1ccccc1 | 1.38 | -1.88 | 0.533 | 1.36 | 1.05 | 0.25 | 0.232 | 1.89 | 0.186 | 0.453 |
| C[C@H]1C2[C@H](Cc3ccccc3)NC(=O)[C@]23C(=O)N[C@H](Cc2ccccc2)C(=O)N2CCC[C@H]2C(=O)NC/C=C\C/C=C/C3[C@@H]2O[C@]12C (stereo not given in full) | -0.355 | 0.255 | 0.203 | -0.404 | -0.863 | -0.0165 | -0.0146 | -0.0003 | 0.0015 | 1.18 |
| C=CCOC(=O)[C@H]1[C@@H]2C(=O)O[C@@H](c3ccccc3)[C@@H](c3ccccc3)N2[C@@H](c2ccc(OCCOC(=O)[C@H]3C[C@H]4C(=O)N[C@@H](CCCCNC(C)=O)C(=O)N4[C@H]3c3cccc(OCCO)c3)cc2)[C@]12C(=O)Nc1ccccc12 | 1.36 | -1.47 | 0.578 | 2.53 | -0.0073 | -0.101 | 0.13 | 0.0588 | 1.22 | 0.977 |
| O=C(c1ccccc1)N1C(=O)[C@]2(COC(c3ccc(OCCCO)cc3)=N2)Cc2ccccc21 | 1.04 | -1.14 | 0.448 | 1.8 | 0.106 | -0.0303 | -0.321 | 1.13 | 1.84 | 2.29 |
| COC(=O)[C@@]1(Cc2ccccc2)[C@H]2c3cc(C(=O)N4CCCC4)n(Cc4ccc(S(C)(=O)=O)cc4)c3C[C@H]2CN1C(=O)c1ccccc1 | 0.97 | -2.02 | 0.711 | 2.61 | 1.35 | -0.0965 | -0.34 | -0.232 | 1.86 | 0.863 |
| Cc1ccc(N2C(=O)c3ccccc3[C@@H](C(=O)NC3CC3)[C@@H]2c2ccc(CO)cc2)nc1 | -1.51 | -0.312 | -3.3 | -1.35 | -1.25 | -0.268 | -0.0866 | -0.126 | -0.13 | -1.36 |
| CCC[C@@H]1C[C@@]1(CCC)[C@@H](NC(=O)c1ccccc1)c1cccc(Cl)c1 | 1.37 | -0.75 | -0.278 | 1.97 | 1.43 | 1.09 | 1.35 | 0.311 | 1.04 | 1.74 |
| COC(=O)[C@@]1(Cc2ccccc2)N=C(c2ccc(OCCCO)cc2)O[C@H]1c1ccccc1 | 0.968 | -1.98 | -1.06 | 0.288 | -0.0316 | -0.0647 | 0.261 | 1.14 | 2.32 | 1.93 |

Reference: PubChem BioAssay
